From PubChem BioAssay
The list is not random: actives were taken first. Their share in the collection is about 7.8%.
MARV entry inh: inhibitors of Marburg virus binding or cell entry; Marburg virus pseudotyped entry inhibition, cell reporter; Potency, µM (doses to about 37.8 µM), inactives show top-dose activity change, negative = inhibition, most hits filed as inhibitors; actives 1.8% (n = 300,000); calls by dose curve; tested in HEK293 cells; note: potency is the fitted concentration of half-maximal effect
VACV Venus inh: vaccinia inhibition (Venus reporter). Vaccinia virus Venus reporter expression, fluorescence. Potency, µM (top dose mostly 36.5 µM), inactives show at the top dose activity change, negative = inhibition, usual class: inhibitors. actives 0.46% (n = 330,000). AID 720580; calls by dose curve; tested in A549 cells; note: potency is the fitted concentration of half-maximal effect; nearly all actives have a fitted effect of over 30% in size
HCMV antiviral: inhibitors of human cytomegalovirus. HFF cells, HCMV-luciferase reporter, 72 h; active compounds read low. activity change, negative = inhibition, % at 57.5 µM. actives 4.5% (n = 410,000); in the data active = activity change below about -60%; inconclusive = no clear call, values can overlap the other calls; inactive = above about -39%
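Two-dose cell screen: HFF monolayers treated with compounds and infected with luciferase-expressing HCMV at 1 PFU/cell, 72 h at 37C, then lysed for luciferase measurement.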
HCV inhibitor: HCV inhibition; AID 651820; Potency, µM (top dose mostly 41.8 µM), inactives show at the top dose activity change, negative = inhibition, hits mostly inhibitors; Huh7.5.1 HCVcc-Cre infection, luciferase reporter, 44 h; actives 3.4% (n = 340,000); active = well fitted inhibition curve with a large enough effect; inconclusive = small, poorly fitted or top-dose-only effect, or another doubt; inactive = no such curve, though single readings can be large or run the other way; note: potency is the fitted concentration of half-maximal effect
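Cells seeded at 1,000/well and cultured 4 h, then compounds added followed by HCVcc-Cre virus (~0.5 moi). After 44 h further culture, luciferase substrate was added, plates held 15 min at room temperature, and luminescence read for 15 sec.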
LASV entry inh: blocks Lassa virus binding to or entry into cells. Lassa virus pseudotype entry inhibition, cell reporter. Potency, µM (top dose mostly 37.9 µM), without a hit: at the highest dose activity change, negative = inhibition, usual class: inhibitors. actives 1.2% (n = 300,000). AID 540256; calls by dose curve; tested in HEK293 cells; note: potency is the fitted concentration of half-maximal effect; nearly all actives have a fitted effect of over 50% in size
Vaccinia mCherry: inhibitors of vaccinia virus infection (mCherry reporter signal). Vaccinia virus mCherry reporter infection, fluorescence. Potency, µM (titrated, usually from 36.5 µM), for inactives: at the highest dose activity change, negative = inhibition, hits mostly inhibitors. actives 0.63% (n = 310,000); calls by dose curve; tested in A549 cells; note: potency is the fitted concentration of half-maximal effect; nearly all actives have a fitted effect of over 35% in size
Starred values were filed as active, the others as inactive; i = inactive; ? = inconclusive; nt = not tested or not shown; + = active, no number; ! = not active in a repeat; [ ] = dose if it differs, or a comment. % is set by controls: 0 for no effect and ±100 for the full control effect.

SMILES	MARV entry inh	VACV Venus inh	HCMV antiviral	HCV inhibitor	LASV entry inh	Vaccinia mCherry
CCCCOc1ccc(CSCCN=C(N)N)cc1	?	?	-62*	?	?	?
COCCn1c(C)cc(C(=O)CSc2ccc3ccccc3n2)c1C	2%	-21%	143	10µM*	-10%	nt
CCn1cc(C2=NC(C)(C)CO2)c2ccccc21	1%	nt	49	3.2µM*	2%	nt
N#C/C(=C\c1ccc([N+](=O)[O-])o1)c1nc2ccccc2[nH]1	-1%	nt	-94*	?	nt	nt
CCCc1ccc(S(=O)(=O)N2CCN(C(C)C(=O)NC3CCCC3)CC2)cc1 (configuration not stated)	-1%	-19%	-24	?	?	i
Nc1nccc(C#Cc2cncnc2Nc2ccc(OCc3cccc(F)c3)c(Cl)c2)n1	nt	nt	nt	nt	18µM*	nt
O=C(CCCc1nc(-c2ccccc2)no1)NC1CCCC1	-10%[46.1 µM]	-4%	11	1%	14%[46.1 µM]	-13%
COc1cc2c(cc1[N+](=O)[O-])-c1ccc([N+](=O)[O-])cc1C2=NO	nt	-19%	-94*	nt	nt	-3%
Cc1cc(C(=O)NCCCN(C)C)c2ccccc2n1	nt	1%	-16	24%	nt	-15%
COc1ccc(-c2nc(C(=O)Nc3cccc(C(C)=O)c3)nn2-c2ccccc2Cl)cc1	?	1%	-3	nt	-8%[46.1 µM]	-10%
N=C(N)SCCN	35µM*!	-5%	21	-13%	22%	-20%
COc1ccc(CCNC(=O)C2CC(=O)N(c3ccc(C(C)(C)C)cc3)C2)cc1OC (configuration not stated)	nt	nt	-94*	-28%	nt	nt
O=C(Nc1ccc(Cl)cn1)C1CCN(S(=O)(=O)c2cccs2)CC1	nt	nt	-72*	11µM*	nt	nt
CCOc1ccc(N(CC(=O)Nc2cccc(OC)c2)S(=O)(=O)c2c(C)noc2C)cc1	3%	-12%	-62*	?	nt	i
COc1cccc(CN(C(=O)COc2ccc(Cl)c(C)c2)C2CCS(=O)(=O)C2)c1 (configuration not stated)	4%[46.1 µM]	-14%	-9	nt	-8%[46.1 µM]	-3%
CC1(COc2ccc(CC3SC(=O)NC3=O)cc2)CCCCC1 (configuration not stated)	nt	-5%[3.33 µM]	nt	nt	nt	-2%[3.33 µM]
COc1ccc2[nH]c(-c3ccc(C)cc3)cc(=O)c2c1	?	?	nt	-8%	4.1µM*	-3%
C/C1=C\CCCCc2cc(O)ccc2OC(=O)CC1	nt	nt	-19	nt	nt	nt
CSCCC(NS(=O)(=O)c1ccc(Cl)cc1)C(=O)OCC(=O)c1c(C)[nH]c2ccccc12 (configuration not stated)	12µM*	?	39	-14%	?	?
COc1ccc2c(c1)OC[C@H]1[C@H]2N2C(=O)[C@H](C)NC(=O)[C@@]2(C)[C@H]1c1ccccc1	nt	-7%	-91*	0%	nt	i
CCN(CC)S(=O)(=O)c1ccc2c(c1)N(CC(=O)Nc1c(C)cc(C)cc1C)C(=O)CS2	?	-11%	-12	nt	nt	-9%
Cc1cc2c(cc1C)N[C@]1(C[C@H]3CCCC(=O)N4CC[C@@H](C1)[C@@H]34)C(=Nc1ccccc1C)N2	nt	-10%	nt	nt	nt	-20%
COc1ccc(S(=O)(=O)Nc2ccc3ccccc3c2)cc1C	?	nt	-13	11µM*	-4%	nt
Cc1noc(C)c1C(=O)Nc1nnc(CC(C)C)s1	4%[46.1 µM]	14%	0	-28%	23%	i
O=C(Cn1nnc(-c2ccccc2)n1)N/N=C/c1ccco1	?	-9%	-16	13µM*	3%[46.1 µM]	-10%
SMILES	MARV entry inh	VACV Venus inh	HCMV antiviral	HCV inhibitor	LASV entry inh	Vaccinia mCherry
CCCOc1ccc(NC(=O)CC2C(=O)N(CC)C(=S)N2CCNC(C)=O)cc1 (configuration not stated)	16%	-21%	-13	10%	-2%	i
COc1ccc(-c2sc3cc(OC)c(OC)cc3c2C#CC(C)(C)O)cc1	nt	-27%	-32	1.4µM*	nt	-9%
Cc1sc2ncnc(N3CCC(C(=O)Nc4ccc(S(N)(=O)=O)cc4)CC3)c2c1C	nt	nt	-79*	?	nt	nt
Brc1cccc(OCCSc2ncccn2)c1	?	-1%	-39	-11%	-18%	-6%
COc1ccccc1C(=O)Nc1cccc(C(=O)OCc2cc(=O)n3nc(C)sc3n2)c1	nt	-28%	69	nt	3%[46.1 µM]	-28%
O=C1C=C(N(CCO)Cc2ccccc2)c2ccccc2C1=O	?	?	nt	?	4.5µM*	11µM*
CCCOc1ccc(/C=N/Nc2ccccn2)cc1OC	?	-11%	20	?	23%	-20%
Cc1cccc(NC(=O)Cn2c(=O)nc(-c3ccccc3)c3ccccc32)c1C	nt	-15%	28	nt	?	i
CCCCOc1ccc(CN(CCO)CCO)cc1[N+](=O)[O-]	-35%	nt	0	1%	27%	nt
Cc1c(NC(C)c2ccccc2O)c(=O)n(-c2ccccc2)n1C (configuration not stated)	-1%	nt	71	10%	-16%	nt
O=C(NCCc1ccccc1)c1ccc2c(c1)OCCCO2	?	-9%	-93*	10%	?	-13%
CCOc1ccc(CNS(=O)(=O)c2c(C(=O)N3CCC(C)CC3)c(C)n(C)c2C)cc1OC	nt	-8%	8	nt	7%[46.1 µM]	i
C=CC[C@@H](CC(=O)N[C@@H](CO)Cc1ccccc1)C(=O)NC[C@H](OC(=O)[C@@H](CC=C)Cc1ccc(F)cc1)c1ccccc1	nt	?	-64*	21%	nt	-21%
CCCCCn1c(CN2CCN(c3ccc(OC)cc3)CC2)nc2c1c(=O)[nH]c(=O)n2C	-9%[46.1 µM]	0%	-4	nt	?	-16%
O=C(c1ccc(NS(=O)(=O)c2cccs2)cc1)N1CCCCC1	-2%	-22%	13	2.8µM*	-2%	-27%
Cc1ccc(C(=O)N/C(=C\c2ccc(-c3cccc([N+](=O)[O-])c3)o2)C(=O)NCCCN2CCOCC2)cc1	nt	nt	-62*	10µM*	nt	nt
CCCCn1c(=O)[nH]c(=O)c2c1nc(-c1ccc(OCCC)c(OCC)c1)n2CCOC	-1%[46.1 µM]	-10%	-28	25µM*	?	i
CCN(CC)c1ccc(/C=C2\SC(=O)N(C(C)C)C2=O)o1	11µM*	40%	nt	10µM*	?	i
CCC(=NNC(=O)c1ccc2c(c1)nc(C)n2CC)c1cc(F)ccc1O	?	?	?	?	?	10µM*
CCOC(=O)c1ccc(NC(=O)c2c(C)nn(-c3ccc(F)cc3)c2-n2cccc2)cc1	nt	-15%	-5	nt	-2%[46.1 µM]	-15%
Cc1c(Cl)cccc1NC(=O)CSc1nc(=O)n(Cc2ccccn2)c2c1CCC2	nt	-18%	-11	nt	14%[46.1 µM]	?
CC(C)N(Cc1nc(-c2ccc(Cl)cc2)no1)C(=O)c1cccs1	?	nt	-60*	?	0%	nt
CSc1ncccc1C(=O)NCc1ccc(C)cc1	13%	10µM*	-27	6%	12%	?
CC(C)N(C(=O)Cn1cc(S(=O)(=O)Cc2ccc(C(F)(F)F)cc2)c2ccccc21)C(C)C	nt	-12%	-22	nt	?	-2%
CCCCSc1nc2c(cc1C#N)CCC2	-20%	-1%	15	22µM*	?	i
CCOC(=O)C[C@H]1c2cc(F)ccc2S(=O)(=O)N1Cc1cc(OC)c(OC)c(OC)c1	nt	-9%	nt	nt	nt	i
Cc1ccc(Cn2c(C(C)NC(=O)c3ccccc3)nc3ccccc32)cc1 (configuration not stated)	?	-10%	?	nt	-5%[46.1 µM]	-2%
